According to ChEMBL document CHEMBL4513216, “Probing the Open Global Health Chemical Diversity Library for Multistage-Active Starting Points for Next-Generation Antimalarials” (ACS Infect Dis, 2020):
The whole screen tested about 69,000 compounds, of which about 8,600 (12%) showed an effect of 50% or more. For the sample, strong results were picked, then their nearest neighbours and some compounds at random.

Each molecule was assayed on Plasmodium berghei (assay: Screen against P. berghei liver stage (PbLuc), transformed with Luciferase, at 10uM). Conditions: tested at 10 uM.
Format: functional, HepG2

| Compound | INHIBITION |
| --- | --- |
| Cc1ccccc1CN(CCN(C)C)Cc1ccc(O)c(C(=O)O)c1 | 29.2% |
| CC(C)C(N)C1=NC(=C2N=CN=N2)NO1 (stereo not given) | 8.11% |
| NC(=O)c1cc(C2CCCN(C(=O)CCc3cccs3)C2)n[nH]1 (stereo not given) | 17.5% |
| COc1c(C(=O)NCC(C)Sc2ccccc2)c(C)nn1C (stereo not given) | 29.1% |
| CC(C)n1c(=O)[nH]c2cn(-c3ccc(Cl)cc3)c(=O)n21 | -10.1% |
| Cc1csc(N2CCCN(C(=O)CCNc3ncccn3)CC2)n1 | 7.12% |
| CN(C)S(=O)(=O)CCNc1ncc2c(n1)CCN2c1ccccc1 | -26.9% |
| O=C(Cc1ccsc1)N1CCC[C@@H]1Cn1c(=O)oc2ccccc21 | 8.2% |
| COc1cccc(CN2CCN(c3ccc4nncn4n3)C(C)C2)c1 (stereo not given) | 83% |
| CS(=O)(=O)N1CCO[C@@H]2CN(Cc3ccc(F)cc3)C[C@@H]2C1 | 61.9% |
| Cc1ccc(-c2[nH]c3ccccc3c2C(=O)O)c(C)c1 | 31.7% |
| Cc1noc(CNC(=O)C(C)(C)NC(=O)OC(C)(C)C)n1 | 22% |
| COc1nc2c(cc1C(=O)N1CCCCC1c1ccccn1)CCC2 (stereo not given) | -34.4% |
| COCCOCC(=O)Nc1ccc(Br)cc1F | -6.32% |
| CCc1cc(N(C)Cc2nonc2C)nc(N(C)C)n1 | 31.7% |
| CS(=O)(=O)C1CCN(S(=O)(=O)c2ccc(F)c(F)c2)C1 (stereo not given) | 21.2% |
| CC(C)CCN1CCN(C(=O)c2c[nH]c(=O)[nH]2)CC1 | -16.8% |
| CCCN(C(=O)c1cnc(C)cn1)c1nc2c(s1)CCc1c-2cnn1C | 44.8% |
| Cc1cc(CN2CCN(c3ccnc(-c4ccccc4)n3)CC2)no1 | 2.29% |
| Cc1ccccc1C(NC(=O)NCC1(O)CCC1)C1CC1 (stereo not given) | -15.9% |
| O=C(CCc1ccccc1)C1CCCN(Cc2cncn2C2CC2)C1 (stereo not given) | 27.4% |
| C1CC(c2noc(C3CC3)n2)N(Cc2nc(C3CC3)no2)C1 (stereo not given) | 2.3% |
| Cc1nccn1CCC1CCCCN1Cc1cnc(N(C)C)nc1 (stereo not given) | 33.3% |
| c1cnc2[nH]c(C3CCCC3)c(CN3CCOCC3)c2c1 | 33.7% |
| COc1cc(Br)cc(CNC2CCCNC2=O)c1O (stereo not given) | 60% |
| CC1=Nc2c(c(=O)[nH]n2C2CCOCC2)C(c2cccc(Br)c2)S1 (stereo not given) | 3.95% |
| Cc1cc(NC(=O)CNC2CCc3ncnn3C2)on1 (stereo not given) | 6.67% |
| COCC[C@]1(O)CCN(C(=O)CCn2c(C)cccc2=O)C[C@H]1C | 1.94% |

| Compound | INHIBITION |
| --- | --- |
| CC(CNS(=O)(=O)c1cccc(Cl)c1)N1CCN(C)CC1 (stereo not given) | 46.4% |
| Cn1cc(C(=O)N2CCCC(c3cc(O)n(C)n3)C2)cn1 (stereo not given) | 19.6% |
| O=C(CCc1nccs1)N1CCN(c2cccnn2)CC1 | 1.77% |
| c1ccc(O[C@@H]2CN(Cc3nccs3)[C@@H]3CCCO[C@@H]32)nc1 | 27.6% |
| Cc1nnc(N2CCCC2)c(C(N)=O)c1C | 6.24% |
| Cc1cccc(NC(=O)N2CCN(Cc3noc(C4CC4)n3)CC2)c1 | 46.2% |
| OCC1CCCN1c1cc(NCCc2nccs2)ncn1 (stereo not given) | -0.71% |
| CC(=O)NC1CCCN(C(=O)Nc2cnc3c(cnn3C(C)C)c2)C1 (stereo not given) | 4.31% |
| CCN(CC)C(=O)CCn1ncc2c(Cl)cccc21 | -4.74% |
| O=C1NCCCC12CCN(Cc1ccc(SC3CCCCC3)o1)C2 (stereo not given) | 72.3% |
| CN1CCO[C@H]2CN(C(=O)c3ccoc3)C[C@H]21 | 54.4% |
| CCC(=O)N(CC)C(c1cccnc1)c1ccc2c(c1)CCO2 (stereo not given) | 37.9% |
| CN(C)c1cccc(C(=O)N2CCn3c(nnc3C3CC3)C2)c1 | 25.4% |
| COCCN(Cc1ccccc1Cl)c1nc(CCN)nc2ccccc12 | 47.3% |
| C1CCC(CNC2CCCN(Cc3noc(C4CC4)n3)C2)C1 (stereo not given) | 7.43% |
| CCC(NC(=O)C1CCN(C(C)C)CC1)c1cn2cccnc2n1 (stereo not given) | 57.5% |
| O=C(NCC1(c2cccs2)CCCCC1)N1CCOC(CO)C1 (stereo not given) | -39.4% |
| CC(=O)c1ccn(CC(=O)Nc2nn(CC3CC3)c3ccccc23)n1 | 71.9% |
| CSc1ccc(NCc2csc(C)n2)cc1F | -35% |
| O=C(NCc1cccc(-n2cncn2)c1)NCC(C1CC1)C1CC1 | 50.2% |
| CC(C)NC(=O)CCNC(=O)CCc1cc(Cl)cs1 | 62.8% |
| Cc1nnsc1C(=O)NCc1cccnc1N1CCCC(O)C1 (stereo not given) | 66.3% |
| CN(Cc1ccc2c(c1)OCCO2)C(=O)NCCc1cnn(C)c1 | 47.6% |
| CN1CC2(CCNCC2)COc2ccccc2S1(=O)=O | -15.7% |
| CCN1CCOCC2(CCCN(C(=O)c3cnccn3)C2)C1 (stereo not given) | -8.51% |
| CC(=O)N1CCC(CCc2ccnc(Nc3ccccn3)c2)CC1 | 40.65% |
| Cc1nc[nH]c1CN1CCC(C2CCN(CCc3ccccc3)C2)CC1 (stereo not given) | 44.3% |
